# From PubChem BioAssay
# Shiga inhibitor: Shiga toxin inhibition; Vero cells, Shiga toxin protein synthesis inhibition reporter; inhibition, % at 38.7 µM; 9.2% of 290,000 active; in the data active means inhibition mostly above about 28%, no sharp cut-off; inactive means mostly below about 43%
# CHX counter: counter-screen hit for Shiga toxin inhibitors, cycloheximide | cell reporter, cycloheximide protein synthesis inhibition counterscreen | AID 2314 | max response, % | 12% of 300,000 active; in the data active means max response mostly above about 13%, no sharp cut-off; inactive means mostly below about 14%; further: read at 38.3 µM for the half of the compounds with a filed dose
# LmPK inhibitor: LmPK (Leishmania mexicana) enzyme inhibition | Q27686 | Potency, µM (top dose mostly 57.5 µM), most hits filed as inhibitors | 0.37% of 290,000 active | purified LmPK, Kinase-Glo ATP luminescence, 1 h
#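 Purified LmPK (0.1 nM) converted ADP (0.1 mM) to ATP with PEP (0.5 mM) in imidazole buffer pH 7.2 with KCl and MgCl2, 1 h at room temperature. ATP was read by Kinase-Glo luminescence; data normalized to uninhibited and no-enzyme controls.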
# RE007 growth inh: less growth of the S. pombe RE007 Vpr strain. Potency, µM (highest dose often 92.2 µM), hits mostly inhibitors. 0.21% of 360,000 active. AID 651644. S. pombe RE007 Vpr strain, BacTiter-Glo ATP luminescence, 24 h; active means well fitted falling curve with a large enough effect; inconclusive means small, poorly fitted or top-dose-only effect; inactive means no such curve, though single readings can be large or run the other way; further: nearly all actives have a fitted effect of over 50% in size
#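 Fission yeast strain RE007, carrying one chromosomally integrated HIV-1 vpr copy, was seeded at OD 0.01 in PMG+AL medium with 23 nL pinned compound. After 24 h at 30 °C and 99% humidity, viability was read by BacTiter-Glo luminescence.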
# Giardia FBPA inh: inhibitors of Giardia lamblia fructose-1,6-bisphosphate aldolase; A8B2U2; purified Giardia FBPA; Potency, µM (doses to about 59.6 µM), usual class: inhibitors; 0.71% of 290,000 active; AID 2451; further: nearly all actives have a fitted effect of over 55% in size
# Target sequence (A8B2U2 whole entry, looked up): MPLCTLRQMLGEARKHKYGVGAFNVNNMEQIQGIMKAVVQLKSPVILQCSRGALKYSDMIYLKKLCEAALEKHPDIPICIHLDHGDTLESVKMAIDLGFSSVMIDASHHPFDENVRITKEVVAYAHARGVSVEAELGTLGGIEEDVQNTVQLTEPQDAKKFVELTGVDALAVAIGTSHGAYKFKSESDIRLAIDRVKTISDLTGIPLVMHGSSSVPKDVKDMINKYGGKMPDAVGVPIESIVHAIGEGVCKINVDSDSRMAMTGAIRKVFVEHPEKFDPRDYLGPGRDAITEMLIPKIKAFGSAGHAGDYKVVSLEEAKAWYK
#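 40 nM FBPA preincubated 10 min at RT with compound (up to 57.5 uM final), then substrate plus GAPDH/TPI/NAD/arsenate coupling and diaphorase/resazurin added. Fluorescence read after 20 min at RT, 525/598 nm.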
# Tb PYK inh: T. brucei pyruvate kinase inhibition | Potency, µM (doses to about 76.8 µM), most hits filed as inhibitors | AID 624173 | 0.12% of 410,000 active | TbPYK enzyme, Kinase-Glo Plus ATP luminescence, 45 min; further: nearly all actives have a fitted effect of over 50% in size
#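 Glycolytic pyruvate kinase of T. brucei was incubated with substrate, test compound and 130 uM ADP for 45 minutes at room temperature. Luminescent Kinase-Glo Plus signal was measured after 10 minutes.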
# Hits are given with their value; i = inactive; ? = inconclusive; nt = no result shown; + = active, no number; [ ] = remark or other dose. The entries come from a sample that favours hits as a whole. Unless noted, the call rests on the fitted dose curve; in most records, active means well fitted curve in the direction sought with a large enough effect; inconclusive means small, poorly fitted or top-dose-only effect, or another doubt; inactive means no such curve, though single readings can be large; an effect the other way counts as inactive or inconclusive.
SMILES,Shiga inhibitor,CHX counter,LmPK inhibitor,RE007 growth inh,Giardia FBPA inh,Tb PYK inh
COc1cccc(-c2ccc3ncnc(NCc4ccccc4)c3c2)c1,nt,nt,nt,nt,i,nt
CCCCOc1nnc(-c2ccc(OCC)cc2)c2ccccc12,nt,nt,nt,nt,nt,i
C=C1c2cccc(C(F)(F)F)c2O[C@H](C(=O)OCC)[C@@H]1CCCCCC,i,i,nt,nt,i,nt
CN(C)C(=S)SCC(=O)NCc1ccc(F)cc1,51,29,i,i,i,i
COc1ccccc1N1CCN(C(CNC(=O)c2ccc3c(c2)OCO3)c2cccnc2)CC1 (stereo not drawn),i,15,i,i,i,i
O=C(CSc1nnc(-c2ccccc2F)o1)N1CCCC1,85.7,26.3,i,i,i,i
Cc1noc(C)c1-c1nccc(N2CCN(C)CC2)n1,nt,nt,nt,nt,i,nt
O=C(Cc1ccc(F)cc1)Nc1nccs1,i,i,i,i,i,i
COC(=O)c1cc2c(C)nn(-c3ccccc3)c2s1,i,i,i,i,i,i
O=C(NCCCN1CCOCC1)c1ccc(Cl)cc1Cl,i,17,i,i,i,i
COc1ccc2nc(NCc3ccccc3)[nH]c2c1,i,24,i,i,i,i
Cc1nnsc1C(=O)N/N=C/c1ccc(OC(F)(F)F)cc1,64,23,i,i,i,i
C#C[C@]1(OC(C)=O)CC[C@H]2[C@@H]3CCC4=C/C(=N/O)CC[C@@H]4[C@H]3CC[C@@]21CC,nt,nt,nt,nt,nt,i
COc1ccccc1NC(=O)c1ccc2c(c1)nnn2C,i,i,i,i,i,i
N#Cc1c(/N=C/c2cccnc2)sc2c1CCCC2,i,i,i,i,i,i
COC(=O)c1ccc(Cn2cc(Cl)cn2)o1,i,i,i,i,i,i
Cc1c(NC(=O)Nc2cccc(C(F)(F)F)c2)sc2nc3n(c(=O)c12)CCC(C)CC3 (stereo not drawn),nt,nt,nt,nt,nt,i
Cc1ccc(SCC(=O)NC2CCCCCC2)cc1,67,30,i,i,nt,i
C=CCN1C(=O)C(CC(C)C)NC1=S (stereo not drawn),i,i,nt,nt,i,i
CNCC(N)C(=O)O (stereo not drawn),i,i,nt,nt,i,nt
CC(=O)Nc1ccc(N=Nc2c(C)[nH]n(C(N)=S)c2=O)cc1,88,34,i,i,i,i
O=C(NNc1c(F)c(F)cc(F)c1F)c1cc2ccccc2oc1=O,111.9,50.3,i,i,i,i
CN(C)c1cccc(NC(=O)CCc2ccccc2)c1,68,18,i,i,?,i
COc1ccc(Cl)cc1NC(=O)CCc1ccccc1,i,i,i,i,i,i
FC(F)(F)c1cccc(NCc2n[nH]c(=S)n2C2CCCCC2)c1,i,i,?,i,i,13µM
SMILES,Shiga inhibitor,CHX counter,LmPK inhibitor,RE007 growth inh,Giardia FBPA inh,Tb PYK inh
CC1=CC2C(=O)c3cccc(O)c3C(=O)C2C(O)=C1 (stereo not drawn),nt,nt,nt,nt,i,nt
Cn1c(Cc2nc3ccccc3n2C)nc2ccccc21,nt,nt,nt,i,nt,i
COc1ccc(NC(=O)Nc2ccc3c(c2)CCC3)cc1OC,i,17,i,i,i,i
O=C(NCCN1CCOCC1)c1noc2c1CCc1ccccc1-2,71,49,i,i,i,i
CC(C)=C1SC(N2CCCCC2)=NC1=O,i,i,i,i,i,i
O=C(CCC1CCCCC1)NCc1ccc(F)cc1,+,23,i,i,i,i
CCN1CCN(C(=O)c2cc3ccc(OC)cc3[nH]2)CC1,60,31,i,i,i,i
O=C(Nc1nnc(C2CCCO2)s1)c1cccs1 (stereo not drawn),i,17.3,i,i,i,i
Cc1[nH]n(-c2cccc(Cl)c2)c(=O)c1C=NCc1ccco1,107,43,i,i,i,i
COc1ccc(OCC(=O)NNC(=O)C(=O)Nc2ccc(C)cc2)cc1,i,24,i,i,i,i
C=CCCCCCCCCCCC/C=C/C(O)COC(C)=O (stereo not drawn),nt,nt,nt,nt,i,nt
CCCC(C)NNC(=O)c1cc2ccccc2[nH]1 (stereo not drawn),i,i,i,i,i,i
C/C(=N/N1CCN(Cc2ccccc2)CC1)c1ccc(Br)cc1,i,i,i,i,i,i
CCn1ncc(C(=O)Nc2cccc(Cl)c2)c1C,30.1,67.5,i,i,i,i
CC(=O)NCCc1ccc(C(=O)Cn2cnc3ccccc3c2=O)cc1,78,79,i,i,i,i
CC(C)c1ccc(-c2csc(NC(=O)c3cccs3)c2C(=O)O)cc1,34,i,i,i,i,i
Cc1cc(C)cc(NC(=O)c2ccccc2NC(=O)CCC(=O)O)c1,i,i,i,i,i,i
CCOC(=O)Cn1nc(-c2ccccc2)c2cnc3ccc(OCC)cc3c21,nt,nt,nt,nt,nt,i
CCOc1ccc(Nc2nc(N)nc(CN3CCN(c4ccccc4F)CC3)n2)cc1,i,i,i,i,i,i
CCc1cc(C(=O)Nc2cnn(Cc3ccc(F)cc3)c2)no1,nt,nt,nt,nt,nt,i
CCC(=O)N1CCN(c2ccc(NC(=S)NC(=O)c3cc4ccccc4o3)cc2)CC1,i,i,i,i,nt,i
COc1ccc(-c2noc(C3CC(=O)N(c4ccc5c(c4)OCCO5)C3)n2)c(OC)c1 (stereo not drawn),nt,nt,nt,nt,nt,i
COc1ccc(CNC(=O)C2CCN(c3nnc(-n4c(C)ccc4C)s3)CC2)c(OC)c1,nt,nt,nt,nt,nt,i
O=C(NCc1ccco1)C1CC(c2ccc(F)cc2)=NO1 (stereo not drawn),i,17,i,i,i,i
O=C(Nc1cccc(Cl)c1)c1ccccc1,nt,nt,nt,i,nt,i
SMILES,Shiga inhibitor,CHX counter,LmPK inhibitor,RE007 growth inh,Giardia FBPA inh,Tb PYK inh
COC(=O)c1ccc2nc(Nc3nc4ccc(F)cc4s3)sc2c1,i,28.2,i,i,i,i
O=C1C=C(c2ccc3c(c2)OCO3)C[C@@H](c2ccc(F)cc2)C1,nt,nt,nt,i,nt,i
Cc1ccc(Nc2nc(N)nc(CC#N)n2)cc1,46,35,i,i,i,i
CCOC(=O)CSc1nc2cc(OCC)ccc2cc1C#N,88,65,i,i[3.69 µM],i,nt
COc1ccc(Nc2ncnc3ccccc23)cc1,71,30,i,i,i,i
COC(=O)C1CCN(C(c2ccccc2)c2sc3nc(-c4ccco4)nn3c2O)CC1 (stereo not drawn),nt,nt,nt,nt,nt,i
Cc1ccc(-c2csc(NC(=O)/C=C/c3ccco3)c2C(=O)O)cc1,86,36,i,i,?,i
